Bioassay records as filed in PubChem BioAssay.
Hits are enriched below; roughly 3.8% of the tested compounds scored in any of these assays.
HT1080NT lethal: kills 2HG-producing HT-1080-NT fibrosarcoma cells; HT-1080-NT fibrosarcoma viability, CellTiter-Glo ATP luminescence, 48 h; Potency, µM (series often up to 46.1 µM), inactives show at the highest dose activity, negative = less viability, actives largely listed as cytotoxic; actives 1.6% (n = 360,000);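 also: NT is the 2HG producing partner of a matched IDH1 knockdown line; 0% = DMSO-treated cells and -100% = media-only wells without cells; nearly all actives have a fitted effect of over 55% in size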
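Viability by CellTiter-Glo luminescence after 48 h compound exposure at 37C of HT-1080-NT cells (750/well, RPMI, 5% FBS). % activity scaled between DMSO wells and medium-only wells, then curve-fitted and categorized by curve class.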
ATXN viability: reduces viability in counter-screen for ATXN expression inhibitors; S2 cells (HEK-293 line with an ATXN2-luciferase reporter) viability, CellTiter-Fluor protease fluorescence, 24 h; Potency, µM (titrated, usually from 56.7 µM), most hits filed as cytotoxic; actives 0.49% (n = 400,000); AID 651635; also: nearly all actives have a fitted effect of over 40% in size
HT1080 IDH1KD tx: HT-1080 IDH1 knockdown cell toxicity (counter line) | HT-1080 IDH1 knockdown viability, ATP luminescence, 48 h | Potency, µM (doses to about 46.1 µM), inactives show at the top dose activity, negative = toxicity, actives largely listed as cytotoxic | actives 2% (n = 360,000) | AID 686971;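 also: 0% = DMSO wells and -100% = cell-free medium wells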
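In this qHTS, HT-1080 cells depleted of IDH1 are exposed for 48 h at 37 °C to compound titrations. Toxicity is scored from CellTiter-Glo luminescence, with DMSO as full viability and medium alone as none.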
TGFb inhibitor: blocks TGF-b signaling | HepG2 CAGA-GFP TGF-b/SMAD3 reporter, GFP fluorescence, 18 h; TGF-beta stimulated, 500 pg/mL final | Potency, µM (top dose mostly 46.1 µM), for the others: at the highest dose activity, negative = inhibition, usual class: inhibitors | AID 588855 | actives 1.2% (n = 410,000); also: % is scaled to controls: 0 for no effect and ±100 for the full control effect; nearly all actives have a fitted effect of over 65% in size
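First, reporter cells (HEPG2 CAGA-GFP) rested 2 h at 37 degrees C. Next, compounds were pinned in and TGF-beta added to 500 pg/mL final. After 18 h, GFP was imaged per cell and summed per well.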
HepG2 viability: HepG2 cytotoxicity, counter-screen for TGF-b inhibitors | HepG2 CAGA-GFP viability, ATP luminescence, 18 h | Potency, µM (series often up to 46.1 µM), for inactives: at the highest dose activity change, negative = cytotoxicity, actives largely listed as cytotoxic | actives 0.76% (n = 410,000)
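CellTiter-Glo luminescence gave cytotoxicity after 18 hours at 37 degrees C. The cells were HepG2 CAGA-GFP in 1% FBS DMEM, stimulated with 500 pg/mL TGF-beta after compound addition. %Activity was normalised to no-cell wells (complete cell-killing) and DMSO (no toxicity), and curves were fitted and classified.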
ATXN2 expr inh: ATXN2 expression inhibition; HEK-293 ATXN2-luciferase reporter, luminescence, 24 h; AID 1745845; Potency, µM (doses to about 57 µM), inactives show at the top dose activity change, negative = inhibition, hits mostly inhibitors; actives 0.72% (n = 360,000); also: % is scaled to controls: 0 for no effect and ±100 for the full control effect; nearly all actives have a fitted effect of over 55% in size
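qHTS (up to 57 uM final) was run with 24 h compound exposure of reporter cells at 37 °C. Each well was multiplexed: SteadyGlo luminescence measured ATXN2-luciferase expression after a fluorogenic Gly-Phe-AFC viability readout (25 uM final).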
Starred values were filed as active, the others as inactive; i = inactive; u = inconclusive; x = no result shown; ! = a repeat was not active. Calls follow the shape of the dose curve; as a rule, active = well fitted curve in the direction sought with a large enough effect; inconclusive = small, poorly fitted or top-dose-only effect, or another doubt; inactive = no such curve, though single readings can be large; an effect the other way counts as inactive or inconclusive. Potency is read from the fitted curve at half-maximal effect.

SMILES	HT1080NT lethal	ATXN viability	HT1080 IDH1KD tx	TGFb inhibitor	HepG2 viability	ATXN2 expr inh
CNC(=S)NN=C(C)CCCC(C)=NNC(=S)NC	11%	u	20%	4.5µM*	-49%	11µM*
O=C1/C(=C\c2ccc(O)c(O)c2)SC(=S)N1Cc1ccccc1	u	28µM*	u	u	-75%	u
O=C(NNC1=C(C(=O)C(F)(F)F)CCC1)c1cccnc1	-1%	i	2%	-4%	-2%	-1%
CC[C@]1(O)CC2CN(CCc3c([nH]c4ccccc34)[C@@](C(=O)OC)(c3cc4c(cc3OC)N(C)[C@H]3[C@@](O)(C(=O)OC)[C@H](OC(C)=O)[C@]5(CC)C=CCN6CC[C@]43[C@@H]65)C2)C1 (stereo partly specified)	x	x	x	u	-28%	x
COc1ccc(CN=Cc2[nH]c3ccc(Br)c(Cl)c3c2O)cc1	u	i	10µM*	-17%	-40%	-31%
CCCCCCSc1ccc([C@@H]2[C@@H]3C(=O)N(C)C(=O)[C@@H]3[C@]3(C(=O)OC)CCCCN23)cc1OC	29µM*	u	u	u	-27%	0%
COc1ccc(C2=NOC(C(=O)NCc3ccco3)C2)cc1 (stereo unspecified)	7.1µM*	i	6.3µM*	0%	2%	20%
COc1cccc(N2CC(NC(=O)COc3ccc4ccccc4c3)CC2=O)c1 (stereo unspecified)	x	x	x	-14%	-18%	x
COc1cc2c(cc1C(F)(F)F)N(C(=O)Nc1cc(F)cc(-c3cccnc3)c1)CC2	11µM*	x	u	x	x	x
O=C(O)CC(SCC(=O)Nc1ccc(Cl)c(S(=O)(=O)N2CCOCC2)c1)C(=O)O (stereo unspecified)	11%	i	6%	16%	4%	-4%
CCn1c(CNC(=O)c2ccc(OC)cc2)nnc1SCC(=O)Nc1ccc(C)cc1	x	u	x	u	-8%	-3%
Cc1ccc2c(c1)c1ccc3c(c1n2C)C(=O)C=CC3=O	-12%	10µM*	-1%	u	-37%	10µM*
CCn1c(C(=O)N(C2CC2)C2CC2)cc2c3c(ncn3C)c(Nc3cc(C)n(C)n3)nc21	x	x	x	x	x	-1%
COc1ccc(N2C(=O)CC(Sc3nc(C)c4c(n3)CCCC4)C2=O)cc1 (stereo unspecified)	15µM*	i	u	14%	-20%	-16%
O=c1c2ccccc2sn1-c1cc(S(=O)(=O)N2CCOCC2)ccc1N1CCOCC1	u	i	u	11µM*!	-94%	-14%
COc1ccc(CNc2ccc(C)c(C)c2)cc1	6%	i	11%	-5%	18%	-17%
COc1cc(C(=O)NC(=S)NNC(=O)c2cnccn2)cc(OC)c1OC	u	i	15µM*	-4%	-4%	u
COc1ccc(COCC(O)CN2CCC(CN3C(=O)c4cccc5cccc(c45)C3=O)CC2)cc1OC (stereo unspecified)	u	u	u	-21%	-2%	-28%
Nc1nccc(-c2ccc3noc(-c4ccc(Cl)cc4)c3c2)n1	x	x	x	x	x	-18%
Cc1ccc(NC(=S)NNC(=S)Nc2cccc(C(F)(F)F)c2)cc1	-14%	i	u	-9%	-24%	1%
Cc1ccccc1-n1c(C)cc(/C=N/Nc2ccc([N+](=O)[O-])cn2)c1C	23µM*	i	u	7%	-5%	2%
COc1cc2c(NC3CCN(C)CC3)nc(N3CCCN(C)CC3)nc2cc1OCCN(C)C	3%	x	-1%	x	x	x
CCOC(=O)c1cc(S(=O)(=O)Nc2ccc(OC(F)(F)F)cc2)[nH]n1	x	i	x	-5%	-32%	1%
